# Laboratory results reported in the supplement of paper PMC4371806.
# Whole data set: some 1,600 compounds, median “plate-normalized OD600 growth (mean of duplicates)” near 0.31, cut for the lowest 2% near 0.23. The sample holds the lowest values, similar compounds and a random draw of the others, so the mix is not that of the screen.
# System: Escherichia coli BW25113
# Test: plate-normalized OD600 growth (mean of duplicates) (OD600 (normalized)); higher = more growth (less inhibition)
# Conditions: 10 µM
# Protocol: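 E. coli BW25113 in LB (100 µl, 96-well, no shaking) was exposed to 10 µM of each compound (here the ChemBridge subset of a ~30,000-member library) and grown at 37°C for 24 h or 15°C for 48 h, in duplicate. Growth was read as OD600 and the duplicate ODs were normalized across screening plates to correct plate-to-plate variation.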
SMILES,"plate-normalized OD600 growth (temperature: 15°C, 48 h)","plate-normalized OD600 growth (temperature: 37°C, 24 h)"
NNC(=O)c1cc(-c2ccc([N+](=O)[O-])cc2)nc2ccccc12,0.251,0.647
N#CC1=C(N)N2C(=C(C#N)C1c1c(F)cccc1Cl)Sc1ccccc12 (stereo unspecified),0.27,0.622
O=C(c1ccc([N+](=O)[O-])o1)N1CCN(c2cccc(Cl)c2)CC1,0.212,0.611
CN(Cc1ccccc1)C1CC(=O)N(c2ccc(C(=O)O)cc2)C1=O (stereo unspecified),0.246,0.621
CCOC(=O)N1CCN(Cc2cc(C)ccc2C)CC1,0.266,0.646
CC(=O)Nc1ccc(S(=O)(=O)N2CCN(C)CC2)cc1,0.258,0.646
O=C(O)CSc1cccc(C(=O)Nc2ccc(Br)cc2)c1,0.249,0.611
CN1CCCN(Cc2cccc([N+](=O)[O-])c2)CC1,0.22,0.627
C=CCOc1ccccc1CN1CCCN(C)CC1,0.217,0.595
CC(=O)c1ccc(OCCOc2ccc(C(C)=O)cc2)cc1,0.248,0.607
c1cncc(-c2nc3c4c5c(sc4ncn3n2)CCCC5)c1,0.261,0.628
CC1(C)CC(=O)C2=C(C1)Nc1ccccc1NC2c1ccc([N+](=O)[O-])s1 (stereo unspecified),0.231,0.604
Fc1ccccc1OCCCCN1CCCCC1,0.214,0.61
Cc1ccc(NC(=O)c2c(O)c3ccccc3[nH]c2=O)c(C)c1,0.27,0.648
O=C(c1cccnc1)N1CCN(C(=O)c2ccco2)CC1,0.24,0.631
Brc1ccc(CN2CCN(Cc3ccc4c(c3)OCO4)CC2)s1,0.262,0.639
N#CC1=C(SCC(=O)Nc2ccc(Br)cc2)NC(=O)C(C#N)C12CCCCC2 (stereo unspecified),0.257,0.604

SMILES,"plate-normalized OD600 growth (temperature: 15°C, 48 h)","plate-normalized OD600 growth (temperature: 37°C, 24 h)"
COc1ccc(C)cc1NCc1ccc(SC)cc1,0.282,0.644
O=C(O)c1ccc(NS(=O)(=O)c2cccc(C(=O)Nc3ccccc3)c2)cc1,0.245,0.603
NS(=O)(=O)c1ccc(-c2ccc(C=O)o2)cc1,0.227,0.612
N#CSCCCCOc1ccccc1Cl,0.251,0.605
CC1(C)CC(=O)c2c(CC3CC(=O)NC(=O)C3)noc2C1,0.222,0.614
CN(C)c1nc(N)nc(-c2ccco2)n1,0.226,0.632
N#CCCS(=O)(=O)c1ccc(Br)cc1,0.258,0.63
Cc1ccc(C(C)NC(=O)c2ccccc2)c(C)c1 (stereo unspecified),0.267,0.619
O=C(O)c1ccc2c(c1)C(=O)N(c1c[nH]c(=O)[nH]c1=O)C2=O,0.239,0.592
Cc1ccc(NCc2ccc([N+](=O)[O-])cc2)cc1C,0.237,0.605
O=C(NCC1CCCO1)c1ccc2c(c1)OCO2 (stereo unspecified),0.243,0.615
COc1cccc(N2CCN(C3C4CC5CC(C4)CC3C5)CC2)c1 (stereo unspecified),0.291,0.627
CC(=O)Nc1ccc(-c2cc(-c3ccc(NC(C)=O)cc3)nc(-c3ccccc3)n2)cc1,0.246,0.587
CCN(Cc1ccccc1)C(=O)Cc1ccccc1,0.262,0.642
CC1=C(C#N)C(c2ccc(N(C)C)cc2)C2=C(CCCC2=O)N1 (stereo unspecified),0.248,0.638
N#Cc1ccc(-c2cccs2)[nH]c1=O,0.236,0.644
